# Source: the supplement of paper PMC6555819
# Legend:
# Test in all cases: PBM binding z-score (relative to random genomic background probes); higher = stronger binding; sequences stand for … in GC…GCGATTGACAGCGTAGAATGAAGG
# [1] = test system: RARb homodimer (NR concentration 270 nM)
# Summary of the method: (§1)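 Regression normalization was applied to scanned fluorescence from custom Agilent 4×180K protein-binding microarrays. Before scanning, arrays were incubated 1 h with ligand-free nuclear receptor dimers, and binding was detected with antibodies against each partner (one per run). Binding z-scores use the random background probes as reference.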
# [2] = test system: RARg:RXRa (NR concentration 270 nM, RXRa partner concentration 90 nM)
# Summary of the method: as §1
# [3] = test system: RARg homodimer (NR concentration 270 nM)
# Summary of the method: as §1
# [4] = test system: RXRa DBDmut IVT, anti-RXR (DBD mutation: RXRa K156A/R161A, NR concentration 90 nM)
# Summary of the method: as §1
# [5] = test system: RXRa homodimer (NR concentration 180 nM)
# Summary of the method: as §1
# [6] = test system: THRa:RXRa (NR concentration 90 nM, RXRa partner concentration 90 nM)
# Summary of the method: as §1
# [7] = test system: THRa homodimer (NR concentration 90 nM)
# Summary of the method: as §1
# [8] = test system: VDR homodimer (NR concentration 270 nM)
# Summary of the method: as §1
Sequence,PBM binding z-score [1],PBM binding z-score [2],PBM binding z-score [3],PBM binding z-score [4],PBM binding z-score [5],PBM binding z-score [6],PBM binding z-score [7],PBM binding z-score [8]
GCGACTGGGGCATCAGAAGGTTACCATAACTTAA,1.73,1.74,1.06,0.112,0.743,1.24,-0.47,-0.299
TCTAGTTGGTCAAAGGGCACACACTCGAAATGCG,2.36,2.72,1.97,0.876,2.62,1.12,-0.0377,0.575
CCTGCTAGGTAATGGTCAGCTAATCTACAGTATG,0.105,-0.00382,0.0688,-0.0204,-0.388,-0.173,-0.275,-0.364
CTCGAAAGGTCGGTTGAGGTGAGTATGCGGATAA,2.57,2.73,2.73,0.85,2.4,5.15,1.43,0.532
AGTCAAAGTTCACTAGGTAACTTAAGATTCAGCT,3.53,4.86,5.58,4.13,3.94,2.03,0.269,3.85
AGAACGGGGGCACGCTGAGTTGATAGCAGAGTAG,1.94,3.62,3.2,2.78,2.94,2.9,0.833,3.45
CCTGATAGGTCAATGGTCAGCTAAAGCAGCTCGC,3.38,4.62,4.89,1.32,3.76,1.72,-0.0298,0.339
TCGAGTAGGTTAGGGCCATTCAGAATGGCGTCGA,0.309,-0.0137,0.11,-0.0874,0.299,0.672,-0.173,-0.211
CCTACTGGGCCATCAGGTCAGTGATATCAACGTT,2.46,1.18,1.57,-0.413,0.552,2.19,1.78,0.319
TGAATGAGGTTATAAGATCAGAGAACGTTGCAAA,-0.136,1.39,0.985,0.35,1.74,1.55,-0.514,0.234
CTCGAAAGGTCGGTTGACGTGAGTATACGGATAA,1.53,2.54,2.8,1.06,2.29,1.21,-0.605,0.501
GATACAGGGTCAGCTAGAGGCCTGAGTATGGAAA,2.73,4.73,4.64,1.14,4.29,2.49,0.0158,0.311
ATATGTAGGTTAGCTGGGGTCATTAAGACTAGGC,3.6,3.87,3.03,1.83,5.15,5.26,3,4.98
ATCTCCAGGTAACAAGTTCAGTGAAAGAGAGGAC,2.16,1.92,1.39,0.944,1.12,1.96,1.49,3.33
TCTATTGGTTGATTAGGGCAACCGAAACAGCGGA,0.698,0.341,0.499,0.712,0.317,0.871,0.352,0.054
TCTTGTAGATCAATAGAGGTTAGGAAAGTGCGCT,0.826,0.947,0.486,0.658,1.29,2,-0.0407,0.48
TCTTGTAGATCAATAGAGGTTAAGAGAGTGCGCT,1.02,0.864,0.443,0.589,1.46,2.56,-0.485,0.473
ATCTCTAGGCAAAGATAGTTCAGTGAATGCAAAT,0.533,0.288,0.586,-0.0612,-0.0781,0.0396,-0.577,0.0259
CGAACTAGGTCATTGACAGGTCAGTGAATAGTAA,4.18,6.77,5.57,2.35,4.6,3.32,0.924,2.04
GCTATTAGTTGAATGGGCAACCGAATGATTCTCG,-0.506,-0.114,0.0984,0.405,-0.209,-0.559,-0.678,-0.095
TCTTGTACATCAATAGAGGTTAAGAAAGTGCGCT,1.31,0.893,0.714,1.08,1.46,1.52,-0.338,-0.116
AGTCAAAGTTCAGTACGAGGTAACGTAAAGCACG,3.01,4.32,4.54,3.09,2.66,3.64,1.21,2.62
CGTCCATGGTCAAAGGTCAGTGAAGAGATGACGG,4.5,5.6,5.53,0.569,5.87,2.73,-0.0105,0.771
TCTAGTTGGCCACGGAGGTCACACACGACGGGTA,3.85,3.98,3.67,0.683,4.31,3.48,2.53,1.99
TCATATAGGTAAAGGTGAAAGTTGAACGATATGA,2.08,2.34,1.51,0.648,3.71,1.79,-0.127,0.139
GCAGACAGGTGAAACGCAGGTAACTCTGGGTGGC,-0.101,0.724,0.0252,-0.652,0.337,0.963,-0.802,-0.811
GCAGACAGGTGAAACGCAGTTAACTCAGGGTGGC,-0.134,0.384,0.0446,-0.62,0.577,0.459,-0.813,-0.764
CCAGACAGGTGAGAAGGTAACTCGGCCTCGATTA,0.583,0.465,0.269,0.0522,0.351,0.364,0.256,-0.0946
